Laboratory results from PubChem BioAssay (NCATS).
Records with an inconclusive call do not appear. Entries that show only a call come without a potency. Calls of active or inactive are those of the source. Unless noted, the call rests on the fitted dose curve; in most records, active means well fitted inhibition curve with a large enough effect; inconclusive means small, poorly fitted or top-dose-only effect; inactive means flat fitted curve, though single readings scatter.

Tests used:
[1] = target: Glutathione peroxidase 1 (Homo sapiens) (UniProt P07203); assay: Primary qHTS Assay for Inhibitors of Recombinant Selenoprotein Glutathione Peroxidase 1 (GPX1) (AID 1845191); further: nearly all actives have a fitted effect of over 65% in size
Sequence of Glutathione peroxidase 1 (Homo sapiens) (P07203 whole entry, looked up): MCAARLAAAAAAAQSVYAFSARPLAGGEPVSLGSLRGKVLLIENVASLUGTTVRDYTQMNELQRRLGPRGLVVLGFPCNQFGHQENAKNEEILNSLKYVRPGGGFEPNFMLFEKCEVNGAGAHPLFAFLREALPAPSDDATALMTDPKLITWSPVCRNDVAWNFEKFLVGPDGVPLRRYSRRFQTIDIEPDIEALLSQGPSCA
In short: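 10 nM GPX1 + cpd, 30 min RT; start w/ 1 mM GSH, 0.5 mM cumene hydroperoxide, 0.5 mM NADPH, 100 nM GR, 0.01% BSA; buffer 50 mM Tris-HCl pH 7.5, 2 mM EDTA, 150 mM NaCl; Fl 340/450, 0 & 15 min.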

[2] = target: Phospholipid hydroperoxide glutathione peroxidase GPX4 (Homo sapiens) (UniProt P36969); assay: Primary qHTS Assay for Inhibitors of Recombinant Selenoprotein Glutathione Peroxidase 4 (GPX4) (AID 1845192); further: nearly all actives have a fitted effect of over 65% in size; on activity change, negative = inhibition: series mostly up to about 50 µM
Sequence of Phospholipid hydroperoxide glutathione peroxidase GPX4 (Homo sapiens) (P36969 whole entry, looked up): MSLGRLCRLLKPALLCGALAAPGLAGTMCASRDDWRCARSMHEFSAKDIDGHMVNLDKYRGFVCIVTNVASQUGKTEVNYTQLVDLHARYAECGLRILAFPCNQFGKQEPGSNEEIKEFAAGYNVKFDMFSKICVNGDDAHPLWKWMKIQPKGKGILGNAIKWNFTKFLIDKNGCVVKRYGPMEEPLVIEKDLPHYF
In short: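 NADPH consumption, followed by fluorescence at 340/450 nm between 0 and 15 min, reports GPX4 activity via coupled glutathione reductase (100 nM). Enzyme 200 nM was pre-exposed to compound 30 min; 0.5 mM cumene hydroperoxide and 1 mM GSH served as substrates.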

[3] = qHTS drug screen for cell cycle checkpoint inhibitors in PARPi-resistant BRCA-mutant ovarian cancer cell lines. (AID 1963452; calls by dose curve); details: PEO1/OlaR viability, CellTiter-Glo luminescence, 96 h, stronger effect = lower value
In short: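 PEO1, PEO4 and PEO1/OlaR ovarian cancer cells, 600 per well, exposed 96 h at 37C to a dilution series. Viability read by CellTiter-Glo luminescence, normalized to DMSO and empty wells; activity summarized as Z-AUC.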

[4] = measured here: PEO1 parental Z-AUC

**Q.** What does the source list for `O=C(OCCN(CCO)CCO)c1ccccc1O`?
**A.** Potency [1]: inactive; Potency [2]: inactive

**Q.** Which Potency [1] does the source give for `C[N+](C)(C)C1CCC(CC2CCC([N+](C)(C)C)CC2)CC1` (centres undefined) here?
**A.** inactive

**Q.** And the Potency [2]?
**A.** inactive

**Q.** With `CNC(=O)c1ccccc1Nc1nc(Nc2ccc3c(c2OC)CCC[C@H](N2CCN(CCO)CC2)C3)ncc1Cl` as the compound, how does the Potency [1] read?
**A.** inactive

**Q.** And the Potency [2]?
**A.** inactive

**Q.** And the Z-AUC [3]?
**A.** -0.709 (inactive)

**Q.** What about the Z-AUC [3, 4] of the same compound?
**A.** -0.531

**Q.** What about the Z-AUC ([3]; measured here: PEO4 Z-AUC) of the same compound?
**A.** -0.58

**Q.** Which Potency [1] does the source give for `O=C(Nc1ccc(-c2ccnc(Nc3ccc(N4CCOCC4)cc3)n2)cc1)[C@@H]1CCCN1` here?
**A.** inactive

**Q.** What about the Potency [2] of the same compound?
**A.** inactive

**Q.** And the Z-AUC [3]?
**A.** -0.466 (inactive)

**Q.** What about the Z-AUC [3, 4] of the same compound?
**A.** 0.455

**Q.** What about the Z-AUC ([3]; measured here: PEO4 Z-AUC) of the same compound?
**A.** 0.0561

**Q.** With `CONC(=O)c1ccccc1Nc1cc(Nc2cc(C)nn2C(C)C)ncc1Cl` as the compound, how does the Potency [1] read?
**A.** inactive

**Q.** What about the Potency [2] of the same compound?
**A.** inactive

**Q.** And the Z-AUC [3]?
**A.** 0.959 (inactive)

**Q.** And the Z-AUC [3, 4]?
**A.** 0.188

**Q.** And the Z-AUC ([3]; measured here: PEO4 Z-AUC)?
**A.** 0.196

**Q.** Which Potency [1] does the source give for `O=C(OC[C@H]1O[C@@H](OC(=O)c2cc(O)c(O)c(O)c2)[C@H](O)[C@@H](OC(=O)c2cc(O)c(O)c(O)c2)[C@@H]1O)c1cc(O)c(O)c(O)c1` here?
**A.** inactive

**Q.** What about the Potency [2] of the same compound?
**A.** inactive

**Q.** Which results are given for `C[N+](C)(C)CCOP(=O)([O-])OP(=O)(O)OC[C@H]1OC(n2ccc(N)nc2=O)[C@H](O)[C@@H]1O` (some centres undefined)?
**A.** outcome [1]: inactive [at 0.4 µM]; activity change, negative = inhibition [2]: 0.205% [at 0.409 µM] (inactive)

**Q.** Which Potency [1] does the source give for `CCc1ccc(N(CC(C)C)S(=O)(=O)c2ccc(OCC3CCOCC3)c(CO)c2)cc1` here?
**A.** inactive

**Q.** What about the Potency [2] of the same compound?
**A.** inactive

**Q.** And the Z-AUC [3]?
**A.** -1.27 (inactive)

**Q.** And the Z-AUC [3, 4]?
**A.** -0.28

**Q.** And the Z-AUC ([3]; measured here: PEO4 Z-AUC)?
**A.** -0.861

**Q.** Which Potency [1] does the source give for `CCC(=O)NC[C@@H]1C[C@H]1c1cccc2c1CCO2` here?
**A.** inactive

**Q.** And the Potency [2]?
**A.** inactive

**Q.** Which Potency [1] does the source give for `CCCCCC(O)/C=C/[C@@H]1C(CCCCCCC(=O)O)C(=O)C[C@@H]1O` (some centres undefined) here?
**A.** inactive

**Q.** And the Potency [2]?
**A.** inactive

**Q.** For `CCCCC[C@H](O)/C=C/[C@@H]1[C@@H](C/C=C/CCCC(=O)O)[C@@H](O)C[C@H]1O`, which Potency [1] is on record?
**A.** inactive

**Q.** What about the Potency [2] of the same compound?
**A.** inactive
